YB-1 expression: YB-1 expression inhibition. U2OS, qRT-PCR YB-1 vs CDIP delta delta Cp, 16 h; hits give high values; zero = DMSO, each unit about twofold. delta delta Cp (YB-1 minus CDIP) (no concentration beside the values). hit rate 0.37% among 30,000. AID 434959;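 active = delta delta Cp rounded down to an integer at or above 3, about 3 SD of DMSO wells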;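 also: higher means less YB-1 transcript or more CDIP transcript relative to DMSO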
MITF inhib: inhibitors of MITF | inhibition, % (no concentration beside the values) | TRPM1 promoter luciferase, luminescence, 24 h | hit rate 0.28% among 37,000; in the data active = inhibition above about 85%; inconclusive = no clear call, values can overlap the other calls; inactive = below about 68%;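 also: human melanocyte line stably carrying TRPM1 promoter luciferase reporter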
PD-1 reversal: reversal of PD-1 mediated T-cell inhibition; primary human CD4 T cells, PD-L1 beads, CellTiter-Glo 96 h; activation, % (concentration not given with the values); 29,000 tested, under 10 active; AID 2316; call rule not given here
NOMO-1 viab: STK33 inhibitor candidate reducing NOMO-1 cell viability. inhibition, % (no concentration beside the values). hit rate 7.5% among 37,000. NOMO-1 AML viability, CellTiter-Glo luminescence, 72 h; in the data active = inhibition above about 80%; inconclusive = no clear call, values can overlap the other calls
ROS inducer: inducers of reactive oxygen species in cancer cells | U2OS ROS induction, H2DCF-DA fluorescence | ROS induction (% of piperlongumine), % at 10 µM | hit rate 2% among 46,000 | AID 624156; in the data active = ROS induction above about 79%, passing the limit was not always enough; inconclusive = no clear call, values can overlap the other calls
Each line names hits and unclear results; the compound was inactive in the other large screens. Many of the other results were omitted from the sample, so hits are more common in it than they were.

CC(=O)n1c(-c2ccc(C)cc2)cc(-c2ccc(C)cc2)c(C#N)c1=O	none
NN/C(=N/S(=O)(=O)c1ccccc1)N1CCCC1	none
Cc1cccc(-n2c3c(c(=O)[nH]c2=S)C(NC(=O)CN2CCCC2=O)(C(F)(F)F)C(=O)N3)c1 (configuration not stated)	none (no result: YB-1 expression)
C[C@H](CO)N1C[C@H](C)[C@H](CN(C)Cc2ccc(C(=O)Nc3ccccc3N)cc2)Oc2c(NC(=O)Nc3ccc4c(c3)OCO4)cccc2C1=O	NOMO-1 viab inconclusive
C[C@@H]1CCCCO[C@@H](CN(C)S(=O)(=O)c2ccc(Cl)cc2)[C@@H](C)CN([C@H](C)CO)C(=O)c2cc(NS(=O)(=O)c3cccs3)ccc2O1	ROS inducer 94.3
C[C@@H]1CN([C@H](C)CO)C(=O)c2cccc(NC(=O)c3cnccn3)c2O[C@H]1CN(C)S(=O)(=O)c1ccc(F)cc1	none
C[C@@H]1CN([C@H](C)CO)C(=O)Cc2cc(NC(=O)c3ccncc3)ccc2O[C@H]1CN(C)Cc1ccc(C(=O)Nc2ccccc2N)cc1	none
COc1ccc(S(=O)(=O)N(C)C[C@@H]2OCCCC[C@@H](C)Oc3ccc(NS(=O)(=O)c4cccs4)cc3C(=O)N([C@H](C)CO)C[C@@H]2C)cc1	ROS inducer 114.6
O=c1c2ccccc2nc(SCc2ccc3c(c2)OCO3)n1-c1ccccc1	ROS inducer 107
CC1(C)Cc2c(sc3ncn4nc(-c5ccccc5)nc4c23)C(C)(C)N1	NOMO-1 viab 117.5
COc1cc(/C=C/CO[C@@H]2O[C@H](CO)[C@@H](O)[C@H](O)[C@H]2O)ccc1O	none
O=C(NCCC(c1ccc(F)cc1)c1ccco1)c1cccs1 (configuration not stated)	none (no result: YB-1 expression, PD-1 reversal, ROS inducer)
C[C@@H]1CN([C@H](C)CO)C(=O)Cc2cc(NC(=O)Nc3ccc(C(F)(F)F)cc3)ccc2O[C@H]1CN(C)C(=O)Nc1ccc(C(F)(F)F)cc1	none
Cn1c2ccccc2c2nnc(SCC(=O)c3ccc(Cl)cc3)nc21	ROS inducer 117 (no result: YB-1 expression)
CC1(CO)C=Cc2c(cc(O)c3c(=O)c(-c4ccc(O)cc4)coc23)O1 (configuration not stated)	none (no result: MITF inhib, PD-1 reversal, NOMO-1 viab)
C[C@H]1CN([C@@H](C)CO)C(=O)c2cccc(NC(=O)Nc3ccc(C(F)(F)F)cc3)c2O[C@H]1CN(C)S(=O)(=O)c1cccs1	NOMO-1 viab 90.5
C[C@H]1CN([C@@H](C)CO)C(=O)c2cc(NC(=O)Nc3cccc4ccccc34)ccc2O[C@H]1CN(C)Cc1ccc(-c2ccccc2)cc1	none
CCOC(=O)c1cnc2c(c(C)nn2C)c1Sc1nnc(SC)s1	NOMO-1 viab 125.1, ROS inducer inconclusive
Cc1cc(C(=O)Nc2cccc3c2O[C@@H](CN(C)S(=O)(=O)c2cccs2)[C@@H](C)CN([C@@H](C)CO)C3=O)n(C)n1	none
C[C@H]1CN([C@@H](C)CO)C(=O)c2cccc(NS(=O)(=O)c3ccc(F)cc3)c2O[C@@H]1CN(C)Cc1ccc(-c2ccccc2)cc1	ROS inducer 105
CCOc1ccc(NC(=O)Cn2cc(C(=O)OC)c3ccccc32)cc1	none (no result: YB-1 expression)
Cc1c2cnn(-c3ccccc3)c(=O)c2c(C)n1CC(=O)NC(C)C	none (no result: YB-1 expression, MITF inhib, PD-1 reversal, NOMO-1 viab)
COc1ccc(NC(=O)Nc2ccc3c(c2)CC(=O)N([C@@H](C)CO)C[C@H](C)[C@H](CN(C)Cc2ccc(-c4ccccc4)cc2)O3)cc1	NOMO-1 viab 128
CC1(C)CCC[C@]2(C)C1CC=C(CO)[C@H]2CC/C(=C/CO)CO (some centres not stated)	none (no result: MITF inhib, PD-1 reversal, NOMO-1 viab)
C[C@@H]1CN([C@H](C)CO)C(=O)Cc2cc(NC(=O)Nc3ccccc3)ccc2O[C@H]1CN(C)Cc1ccc(C(F)(F)F)cc1	NOMO-1 viab 118.4
COc1ccc(C(=O)CSc2nc3c([nH]2)c(=O)n(C)c(=O)n3C)cc1	none (no result: YB-1 expression, MITF inhib, PD-1 reversal, NOMO-1 viab)
COc1ccc(I)cc1C(Nc1cc(C)ccn1)c1ccc2cccnc2c1O (configuration not stated)	NOMO-1 viab 111 (no result: YB-1 expression)
C/C=C(/C)C(=O)O[C@H]1[C@H](OC(=O)/C(C)=C\C)[C@]2(CO)[C@H](O)C[C@]3(C)C(=CCC4[C@@]5(C)CC[C@H](OC6OC(C(=O)O)C(O)C(OC7OC(C)C(O)C(OC8OC(CO)C(O)C(O)C8O)C7O)C6O)C(C)(C)C5CC[C@]43C)[C@@H]2CC1(C)C (some centres not stated)	MITF inhib 101.8, NOMO-1 viab 121.9
Cc1ccc(C(Nc2ccccn2)c2ccc3cccnc3c2O)cc1 (configuration not stated)	NOMO-1 viab 112 (no result: YB-1 expression, PD-1 reversal, ROS inducer)
CCCCCCCCN1C(=O)C(C(C)=O)=C(C)C1(C)O (configuration not stated)	NOMO-1 viab 98
C[C@@H]1CN([C@H](C)CO)C(=O)c2cccc(NC(=O)CCCCCC(=O)Nc3ccccc3N)c2O[C@@H]1CN(C)Cc1ccc(Oc2ccccc2)cc1	NOMO-1 viab 140
C[C@@H]1CN([C@@H](C)CO)C(=O)c2cccc(NC(=O)Nc3ccc(C(F)(F)F)cc3)c2O[C@@H]1CN(C)Cc1ccc(C(=O)Nc2ccccc2N)cc1	NOMO-1 viab 128
C[C@@H]1CN([C@H](C)CO)C(=O)c2cccc(NC(=O)c3ccc(-c4nccs4)cc3)c2O[C@H]1CN(C)CC1CCCCC1	NOMO-1 viab 87 (no result: PD-1 reversal)
O=C(O)C(Cc1ccsc1)c1ccccc1 (configuration not stated)	none
C[C@H]1CN([C@@H](C)CO)C(=O)c2cccc(NC(=O)Nc3ccc(F)cc3)c2O[C@@H]1CN(C)Cc1ccc(-c2ccccc2)cc1	none (no result: PD-1 reversal)
CCc1ccc(C(Nc2cc(C)ccn2)c2ccc3cccnc3c2O)cc1 (configuration not stated)	NOMO-1 viab 112 (no result: YB-1 expression)
O=C1CC(N2C(=O)C3CC=CCC3C2=O)C2COC1O2 (configuration not stated)	ROS inducer 91.2 (no result: YB-1 expression, MITF inhib, PD-1 reversal, NOMO-1 viab)
C[C@H]1CN([C@@H](C)CO)C(=O)Cc2cc(NS(=O)(=O)c3ccc(Cl)cc3)ccc2O[C@@H]1CN(C)CC1CC1	none (no result: PD-1 reversal)
N#CCCN(/N=C/c1ccccc1)C1=NS(=O)(=O)c2ccccc21	ROS inducer 128
N#CC1=C(N)Nc2onc(-c3cccc(O)c3)c2C1c1ccccc1 (configuration not stated)	none
CC1=CC(C)(C)N(S(=O)(=O)c2ccc(C)cc2)c2ccccc21	NOMO-1 viab 111.1
C[C@@H]1CN([C@H](C)CO)C(=O)Cc2cc(N(C)C)ccc2O[C@@H]1CN(C)C(=O)NC1CCCCC1	ROS inducer 108
COc1ccc(-n2c(SCC(=O)Nc3ccc(Cl)cc3Cl)nnc2-c2ccncc2)cc1	none (no result: YB-1 expression)
C[C@H]1CN([C@@H](C)CO)C(=O)c2cccc(NC(=O)Nc3ccccc3)c2O[C@@H]1CN(C)Cc1ccc(Cl)c(Cl)c1	ROS inducer 89
Cc1nccn1-c1c2c(c(C#N)c3nc4ccccc4n13)CCCC2	none (no result: YB-1 expression, MITF inhib, PD-1 reversal, NOMO-1 viab)

Source: PubChem (Broad Institute)
